Reference: PubChem BioAssay AID588689 (Southern Research Specialized Biocontainment Screening …, 2011)
In all, about 340,000 compounds went through this assay and about 1,000 (0.29%) were called active. Cut-off read from the data, not from the text of the source: inconclusive = inhibition above about 29% without an active follow-up result; inactive = below that. The list is a sample of the results. Entries with a potency or affinity are not part of this list.

Molecular target: Genome polyprotein (Dengue virus type 2 (strain 16681-PDK53)) (UniProt P29991)
Test: Dengue-2 NS5 methyltransferase inhibitors, primary screen, biochemical, confirmation dose response (AID 588689)
Details: Dengue-2 NS5 methyltransferase capping enzyme assay, at 25 µM, stronger effect = higher value
[1] = measured here: pilot screen replicate inhibition

Row | SMILES | inhibition | inhibition [1] [%]
1 | Cc1ccc2[nH]cc(CCNC(=O)c3ccc4c(c3)OCO4)c2c1 | 1.31% (inactive) | -1.82
2 | O=S(=O)(NCc1nnc2ccccn12)c1ccc(F)cc1 | -3.63% (inactive) | –
3 | Cc1sc(N2C(=O)C3C4C=CC(C4)C3C2=O)c(C#N)c1C (centres undefined) | -2.18% (inactive) | –
4 | CC(C)[C@H](NC(=O)c1c(F)cccc1F)C(=O)OCC(=O)NNC(=O)c1ccccc1 | -2.88% (inactive) | –
5 | CN(C)c1ccc2c(O)cc(=O)n(C)c2c1 | 23.3% (inactive) | –
6 | CN(C)c1ccc(Cc2ccc(N(C)C)cc2)cc1 | 4.45% (inactive) | –
7 | COc1cc(NC(=O)c2cccs2)c(OC)cc1NC(=O)c1cccs1 | -7.78% (inactive) | –
8 | CCC(C)N(C(=O)CSc1nc(C)nc2ccccc12)C1CCS(=O)(=O)C1 (centres undefined) | -9.59% (inactive) | –
9 | O=C(c1ccccc1)N1CCN(c2ccc(N3CCOCC3)nn2)CC1 | 0.74% (inactive) | –
10 | C[C@H](CO)N1C[C@H](C)[C@H](CN(C)C(=O)Nc2ccccc2)OCc2cnnn2CCCC1=O | 1.65% (inactive) | –
11 | O=C1C=C(Nc2ccccc2O)c2ccccc2C1=O | 19% (inactive) | –
12 | O=C1C=C(Nc2cccnc2)c2ccccc2C1=O | 33.2% (inactive) | –
13 | CSc1nnc(C)c(=O)n1COC(=O)COc1ccc2ccccc2c1 | 3.64% (inactive) | –
14 | COc1ccc(-c2c(C#Cc3ccc(N(C)C)cc3)c3ccccc3n2C)cc1 | 6.35% (inactive) | –
15 | Cc1nc2c(-c3ccccc3)c(C)nn2c(N)c1-c1ccccc1 | -5.49% (inactive) | –
16 | Cc1cc(-c2ccc([N+](=O)[O-])cc2)nc2ccccc12 | 0% (inactive) | –
17 | C[C@@]12C(=O)Nc3cc(F)c(F)cc3C(=O)N1[C@H]1c3cc(Cl)ccc3OC[C@@H]1[C@@H]2c1ccccc1 | 2.81% (inactive) | –
18 | Cc1cc(C)c2[nH]c(=O)c(C(c3nnnn3Cc3ccc4c(c3)OCO4)N3CCCCC3)cc2c1 (centres undefined) | 9.03% (inactive) | –
19 | Cc1cc(C)c(NC(=O)CN2C(=O)NC3(CCCCC3)C2=O)c(C)c1 | -3.21% (inactive) | –
20 | Cc1cccc(NC(=O)CN(C)S(=O)(=O)c2ccc(-c3ccc(=O)[nH]n3)s2)c1C | -3.18% (inactive) | –

Row | SMILES | inhibition | inhibition [1] [%]
21 | CC(=O)CC(=O)NC1CCc2ccccc21 (centres undefined) | -2.7% (inactive) | –
22 | CC1=CC(=O)C(C(C)C)=C/C1=N/OS(=O)(=O)c1ccccc1 | -4.66% (inactive) | –
23 | CCOc1ccc(C(=O)c2ccccc2C(=O)O)cc1OCC | -7.73% (inactive) | –
24 | CC1(C)SC(=S)N(/N=C/c2ccccc2)C1N(O)C(=O)Nc1ccc([N+](=O)[O-])cc1 (centres undefined) | -1.56% (inactive) | –
25 | CC(=O)N(C1=C(N2CCOCC2)C(=O)c2ccccc2C1=O)c1ccc(C(=O)O)cc1 | 24.1% (inactive) | –
26 | COc1ccccc1N(/N=C1\Sc2ccccc2C1=O)C(C)=O | 0.77% (inactive) | –
27 | COc1ccccc1N(C(C)=O)c1nc(C)cc(C)c1C#N | -9.48% (inactive) | –
28 | CC(=O)N(c1ccccc1)C1CCCC1 | -5.78% (inactive) | –
29 | CC(=O)N(C1=C(N)C(=O)c2ccccc2C1=O)c1ccccc1 | -4.08% (inactive) | –
30 | CC(=O)N(C1=C(O)c2ccccc2C(=O)C1=O)C1CCCCC1 | 4.86% (inactive) | –
31 | CC(C)CCCN1C(Nc2ccccc2)=NC[C@@H]1C | -8.02% (inactive) | –
32 | O=C(COC(=O)/C=C/c1ccc(C(F)(F)F)cc1)NCc1ccco1 | 1.3% (inactive) | –
33 | COc1ccccc1NC(=O)CN1C(=O)COc2ccc(S(=O)(=O)N3CCCCCC3)cc21 | -3.55% (inactive) | –
34 | COc1cccc(C(=O)Nn2c(-c3cccs3)nc3ccccc3c2=O)c1OC | -3.56% (inactive) | –
35 | O=C(NCc1ccccn1)c1ccc(Cn2cc(C(F)(F)F)ccc2=O)cc1 | -5.74% (inactive) | –
36 | Cn1c(=O)c2c(ncn2CC(=O)N2CCc3ccccc3C2)n(C)c1=O | -0.55% (inactive) | –
37 | CCCC[C@@H]1C=C(C(=O)O)[C@H](c2ccc(Cl)cc2)N1S(=O)(=O)c1ccc(C)cc1 | 9.27% (inactive) | 1.23
38 | CCCCC[C@@H]1C=C(C(=O)O)[C@H](c2ccc(C)cc2)N1S(=O)(=O)c1ccc(C)cc1 | 10.4% (inactive) | –
39 | CCc1ccc([C@@H]2CC=C(C(=O)O)[C@H](c3ccccc3)N2S(=O)(=O)c2ccc(C)cc2)cc1 | 15.1% (inactive) | –
40 | Cc1ccc(S(=O)(=O)N2[C@@H](c3ccccc3)C(C(=O)O)=CC[C@H]2c2ccc(Cl)cc2)cc1 | 13.2% (inactive) | –

Row | SMILES | inhibition | inhibition [1] [%]
41 | CCc1ccc([C@@H]2CC=C(C(=O)O)[C@H](c3ccc(F)cc3)N2S(=O)(=O)c2ccc(C)cc2)cc1 | 15.9% (inactive) | –
42 | Cc1ccc([C@H]2C(C(=O)O)=CC[C@@H](c3ccc(Cl)cc3)N2S(=O)(=O)c2ccc(C)cc2)cc1 | 23.2% (inactive) | 7.95
43 | Cn1ncc([N+](=O)[O-])c1C(=O)Nc1cccc2ccccc12 | -4.99% (inactive) | –
44 | CC(C)CN(C(=O)COC(=O)CCCc1c[nH]c2ccccc12)c1c(N)n(Cc2ccccc2)c(=O)[nH]c1=O | 1.62% (inactive) | –
45 | Clc1ccc(OCCn2cnc(Cl)c2Cl)cc1 | 2.87% (inactive) | –
46 | Cc1cccn2cc(CCNC(=O)c3ccc(Br)o3)nc12 | 3.48% (inactive) | –
47 | O=C1COCCOCCOCCOCC(=O)NCCN1 | -2.15% (inactive) | –
48 | CCOC(=O)C1=CN(Cc2ccco2)S(=O)(=O)N(C)C1c1ccc(C(F)(F)F)cc1 (centres undefined) | -11.6% (inactive) | -0.605
49 | O=C(CSc1nnc(Cc2ccccc2)o1)NCCN1C(=O)CSC1=O | -7.38% (inactive) | –
50 | CCCCc1ccc(/C=C(\C#N)C(N)=S)s1 | 0% (inactive) | –
51 | CCc1ccc(/C=C(/C#N)C(N)=S)s1 | 0% (inactive) | –
52 | Cc1ccc(N2C(=O)CC(Nc3ccc(Cl)c(S(=O)(=O)N(C)C)c3)C2=O)c(C)c1 (centres undefined) | -11.6% (inactive) | –
53 | Cc1ccc(S(=O)(=O)NCCOCCNS(=O)(=O)c2ccc(C)cc2)cc1 | -4.78% (inactive) | –
54 | CC(C)C(C(=O)O)N1C(=O)/C(=C/C=C/c2ccco2)SC1=S (centres undefined) | 42.9% (inactive) | –
55 | CC(C)C(C(=O)O)N1C(=O)/C(=C/c2cccn2C)SC1=S (centres undefined) | -19.5% (inactive) | –
56 | CC(/C=C1\SC(=S)N(CC(=O)N2CCN(c3ccccc3)CC2)C1=O)=C\c1ccccc1 | -0.73% (inactive) | –
57 | CC(/C=C1\SC(=S)N(CC(=O)O)C1=O)=C\c1ccccc1 | 26% (inactive) | –
58 | CCC(C(=O)O)N1C(=O)/C(=C/c2cccn2C)SC1=S (centres undefined) | -25.5% (inactive) | –
59 | CC(/C=C1\SC(=S)N(NC(=O)c2ccncc2)C1=O)=C\c1ccccc1 | 21.6% (inactive) | –
60 | CC(/C=C1\SC(=S)N(CCC(=O)Nc2ccc(O)cc2)C1=O)=C\c1ccccc1 | 1.3% (inactive) | –
